Assay results reported in PubChem BioAssay AID1159580 (chemical genetic matrix, 2015).
Among all 5,500 compounds or so, about 2,000 (36%) were called active. Not shown: some 18% with an inconclusive outcome. Rule as the data show it: active = normalized growth mostly below about 0.91 (no sharp cut-off); inconclusive = no clear call, values can overlap the other calls; inactive = mostly above about 0.92. This is one part of the list.

Assay: chemical genetic growth profiling, strain panel (AID 1159580);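 also: tested at 20 µM; growth read once vehicle control cultures reached saturation at 30 °C; 1 = growth at the plate median or of vehicle wells; lower values mean less growth of the strain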
Conditions: growth OD

Measured: normalized growth

c1ccc([C@H]2CN3CCSC3=N2)cc1
inactive: S. cerevisiae deletion strains, locus YJR075W, strain HOC1, stronger effect = lower value 1.01 | S. cerevisiae deletion strains, locus YKL009W, strain mrt4, stronger effect = lower value 1.01 | S. cerevisiae deletion strains, locus YKL068W, stronger effect = lower value 1.01 | S. cerevisiae deletion strains, locus YKL085W, strain MDH1 (second series), stronger effect = lower value 0.999 | S. cerevisiae deletion strains, locus YKL085W, strain MDH1, stronger effect = lower value 0.999 | S. cerevisiae deletion strains, locus YKL160W, strain elf1, stronger effect = lower value 1.01 | S. cerevisiae deletion strains, locus YKL190W, strain CNB1, stronger effect = lower value 0.998 | S. cerevisiae deletion strains, locus YKR001C, strain vps1, stronger effect = lower value 1 | S. cerevisiae deletion strains, locus YKR026C, strain gcn3, stronger effect = lower value 1.02 | S. cerevisiae deletion strains, locus YKR091W, strain srl3, stronger effect = lower value 0.993 | S. cerevisiae deletion strains, locus YLL001W, strain dnm1, stronger effect = lower value 0.99 | S. cerevisiae deletion strains, locus YLL026W, stronger effect = lower value 1.01 | S. cerevisiae deletion strains, locus YLL041C, strain sdh2, stronger effect = lower value 1.01 | S. cerevisiae deletion strains, locus YLR027C, strain aat2, stronger effect = lower value 0.99 | S. cerevisiae deletion strains, locus YLR039C, strain RIC1, stronger effect = lower value 1.02 | S. cerevisiae deletion strains, locus YLR058C, strain SHM2, stronger effect = lower value 1.01 | S. cerevisiae deletion strains, locus YLR102C, strain apc9, stronger effect = lower value 1 | S. cerevisiae deletion strains, locus YLR113W, strain HOG1, stronger effect = lower value 1.08 | S. cerevisiae deletion strains, locus YLR221C, strain rsa3, stronger effect = lower value 0.979 | S. cerevisiae deletion strains, locus YLR258W, strain gsy2, stronger effect = lower value 1.02 | S. cerevisiae deletion strains, locus YLR262C, strain YPT6 (second series), stronger effect = lower value 0.999 | S. cerevisiae deletion strains, locus YLR262C, strain YPT6, stronger effect = lower value 0.992 | S. cerevisiae deletion strains, locus YLR268W, strain sec22, stronger effect = lower value 0.993 | S. cerevisiae deletion strains, locus YLR320W, strain mms22, stronger effect = lower value 0.988 | S. cerevisiae deletion strains, locus YLR330W, strain CHS5, stronger effect = lower value 1.01 | S. cerevisiae deletion strains, locus YLR342W, strain FKS1 (second series), stronger effect = lower value 1.02 | S. cerevisiae deletion strains, locus YLR342W, strain FKS1, stronger effect = lower value 1.01 | S. cerevisiae deletion strains, locus YLR357W, strain rsc2, stronger effect = lower value 1.03 | S. cerevisiae deletion strains, locus YLR370C, strain arc18, stronger effect = lower value 0.999 | S. cerevisiae deletion strains, locus YLR371W, strain rom2, stronger effect = lower value 1.01 | S. cerevisiae deletion strains, locus YLR384C, strain iki3, stronger effect = lower value 1.01 | S. cerevisiae deletion strains, locus YLR418C, strain cdc73, stronger effect = lower value 0.984 | S. cerevisiae deletion strains, locus YML016C, strain PPZ1, stronger effect = lower value 1 | S. cerevisiae deletion strains, locus YML032C, strain rad52, stronger effect = lower value 1.02 | S. cerevisiae deletion strains, locus YML120C, strain ndi1, stronger effect = lower value 0.988 | S. cerevisiae deletion strains, locus YML124C, strain tub3, stronger effect = lower value 1 | S. cerevisiae deletion strains, locus YMR058W, strain fet3, stronger effect = lower value 1 | S. cerevisiae deletion strains, locus YMR078C, strain ctf18, stronger effect = lower value 0.996 | S. cerevisiae deletion strains, locus YMR125W, strain sto1, stronger effect = lower value 1.01 | S. cerevisiae deletion strains, locus YMR129W, stronger effect = lower value 0.996 | S. cerevisiae deletion strains, locus YMR205C, strain PFK2, stronger effect = lower value 1.02 | S. cerevisiae deletion strains, locus YMR223W, strain ubp8, stronger effect = lower value 1.01 | S. cerevisiae deletion strains, locus YMR231W, strain pep5, stronger effect = lower value 1 | S. cerevisiae deletion strains, locus YMR263W, strain SAP30, stronger effect = lower value 1 | S. cerevisiae deletion strains, locus YMR307W, strain GAS1, stronger effect = lower value 1.03 | S. cerevisiae deletion strains, locus YNL067W, strain RPL9B, stronger effect = lower value 1 | S. cerevisiae deletion strains, locus YNL071W, strain lat1, stronger effect = lower value 1.04 | S. cerevisiae deletion strains, locus YNL128W, strain TEP1, stronger effect = lower value 1.01 | S. cerevisiae deletion strains, locus YNL153C, strain GIM3, stronger effect = lower value 0.988 | S. cerevisiae deletion strains, locus YNL183C, strain NPR1, stronger effect = lower value 0.983 | S. cerevisiae deletion strains, locus YNL209W, strain ssb2, stronger effect = lower value 0.984 | S. cerevisiae deletion strains, locus YNL233W, strain BNI4, stronger effect = lower value 1.01 | S. cerevisiae deletion strains, locus YNL248C, strain rpa49, stronger effect = lower value 1 | S. cerevisiae deletion strains, locus YNL250W, strain rad50, stronger effect = lower value 1.01 | S. cerevisiae deletion strains, locus YNL271C, strain bni1, stronger effect = lower value 1.01 | S. cerevisiae deletion strains, locus YNL298W, strain CLA4, stronger effect = lower value 1 | S. cerevisiae deletion strains, locus YNL307C, strain MCK1, stronger effect = lower value 1.02 | S. cerevisiae deletion strains, locus YNL322C, strain KRE1 (second series), stronger effect = lower value 0.979 | S. cerevisiae deletion strains, locus YNL322C, strain KRE1, stronger effect = lower value 1 | S. cerevisiae deletion strains, locus YNR049C, strain mso1, stronger effect = lower value 0.994 | S. cerevisiae deletion strains, locus YNR052C, strain pop2, stronger effect = lower value 1.01 | S. cerevisiae deletion strains, locus YOL006C, strain TOP1, stronger effect = lower value 1.02 | S. cerevisiae deletion strains, locus YOL012C, strain htz1 1.06 | S. cerevisiae deletion strains, locus YOL147C, strain pex11, stronger effect = lower value 1 | S. cerevisiae deletion strains, locus YOR001W, strain rrp6, stronger effect = lower value 0.961 | S. cerevisiae deletion strains, locus YOR061W, strain CKA2, stronger effect = lower value 1 | S. cerevisiae deletion strains, locus YOR069W, strain VPS5, stronger effect = lower value 0.995 | S. cerevisiae deletion strains, locus YOR070C, strain gyp1, stronger effect = lower value 1.01 | S. cerevisiae deletion strains, locus YOR080W, strain dia2, stronger effect = lower value 0.994 | S. cerevisiae deletion strains, locus YOR083W, strain WHI5, stronger effect = lower value 0.995 | S. cerevisiae deletion strains, locus YOR106W, strain vam3, stronger effect = lower value 1.02 | S. cerevisiae deletion strains, locus YOR136W, strain idh2, stronger effect = lower value 0.997 | S. cerevisiae deletion strains, locus YOR144C, strain elg1, stronger effect = lower value 1 | S. cerevisiae deletion strains, locus YOR184W, strain ser1, stronger effect = lower value 1.02 | S. cerevisiae deletion strains, locus YOR231W, strain MKK1, stronger effect = lower value 1.05 | S. cerevisiae deletion strains, locus YOR265W, strain rbl2, stronger effect = lower value 1 | S. cerevisiae deletion strains, locus YOR270C, strain vph1, stronger effect = lower value 1.02 | S. cerevisiae deletion strains, locus YOR290C, strain snf2, stronger effect = lower value 1.01 | S. cerevisiae deletion strains, locus YOR316C, strain cot1, stronger effect = lower value 1.01 | S. cerevisiae deletion strains, locus YPL051W, strain arl3, stronger effect = lower value 1.01 | S. cerevisiae deletion strains, locus YPL055C, strain LGE1, stronger effect = lower value 0.98 | S. cerevisiae deletion strains, locus YPL078C, strain atp4, stronger effect = lower value 1.02 | S. cerevisiae deletion strains, locus YPL106C, strain sse1, stronger effect = lower value 0.999 | S. cerevisiae deletion strains, locus YPL240C, strain hsp82, stronger effect = lower value 1 | S. cerevisiae deletion strains, locus YPL241C, strain CIN2, stronger effect = lower value 1.01 | S. cerevisiae deletion strains, locus YPL256C, strain CLN2, stronger effect = lower value 1.04 | S. cerevisiae deletion strains, locus YPR119W, strain clb2, stronger effect = lower value 1 | S. cerevisiae deletion strains, locus YPR141C, strain kar3, stronger effect = lower value 0.999 | S. cerevisiae deletion strains, locus YPR163C, strain tif3, stronger effect = lower value 1 | S. cerevisiae deletion strains, locus YPR167C, strain met16, stronger effect = lower value 0.998 | S. cerevisiae deletion strains, strain wtn01, stronger effect = lower value 0.997 | S. cerevisiae strains, strain wild type, stronger effect = lower value 1
